Source: PubChem BioAssay (Tox21)
Records with an inconclusive call do not appear. A call without a number means that no potency is given here. Unmarked numbers belong to inactive results. Calls of active or inactive are those of the source. Calls come from the whole dose curve; as a rule, active = well fitted cell-killing curve with a large enough effect in the repeat runs; inconclusive = weak or mixed curves, or effect the other way; inactive = flat fitted curve, though single readings scatter.

Assays:
[1] = cAMP Responsive Elements (CRE) small molecule antagonists, cell-based qHTS assay: qHTS cell viability counter screen (AID 2060913); conditions: CRE-bla HEK293T viability, CellTiter-Glo luminescence, 5 h; series mostly up to 92.4 µM; note: nearly all actives have a fitted effect of over 40% in size; note: potency is the fitted concentration of half-maximal effect
Method in brief: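 CRE-bla HEK293T cells were seeded in assay medium with 10% dialyzed FBS, incubated 18 hrs at 37 C, then exposed to compounds plus 0.25 uM final NKH477 for 3 hrs. Viability was read by CellTiter-Glo luminescence after 30 min, in the same wells.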

[2] = cAMP Responsive Elements (CRE) small molecule agonists, cell-based qHTS assay: qHTS cell viability counter screen (AID 2060914); conditions: CRE-bla HEK293T viability, CellTiter-Glo luminescence, 5 h; series mostly up to 92.4 µM; note: nearly all actives have a fitted effect of over 50% in size
Method in brief: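 In the same wells as the reporter read, viability of CRE-bla HEK 293T cells was quantified by CellTiter-Glo luminescence after a 3 h compound exposure.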

| SMILES | Potency [1] | Potency [2] | viability change, negative = cytotoxic [1] | activity change, negative = cytotoxicity [2] |
| --- | --- | --- | --- | --- |
| O=C(c1ccccc1)c1cc(Cl)ccc1O | inactive | inactive | – | – |
| CC[C@@H](N)CO | inactive | inactive | – | – |
| O=C(O)C[C@H](O)C[C@H](O)/C=C/c1c(C2CC2)nc2ccccc2c1-c1ccc(F)cc1 | – | – | 5.03% [at 18.9 µM] | 17.9% [at 18.9 µM] |
| NC(N)=NC(N)=NCCc1ccccc1 | inactive | inactive | – | – |
| c1ccc2ncccc2c1 | inactive | inactive | – | – |
| CC(C)(C)N | inactive | inactive | – | – |
| c1cc[nH]c1 | inactive | inactive | – | – |
| O=C(c1ccc(O)cc1)c1ccc(O)cc1O | inactive | inactive | – | – |
| CCCCCCCCCCl | inactive | inactive | – | – |
| CCCCCCCCC(CO)CCCCCC (stereo not given) | inactive | inactive | – | – |
| C#CC(O)C(CC)CCCC (stereo not given) | inactive | inactive | – | – |
| CC(C)(C)NCCNC(C)(C)C | inactive | inactive | – | – |
| O=C1c2ccccc2C(=O)C1c1ccc2cc(S(=O)(=O)O)cc(S(=O)(=O)O)c2n1 | inactive | inactive | – | – |
| CC(C)(CCl)c1ccccc1 | inactive | inactive | – | – |
| CN(C)CCN1CCOCC1 | inactive | inactive | – | – |
| CCC(C)COC(C)=O (stereo not given) | inactive | inactive | – | – |
| CC(COc1ccccc1)NC(C)C(O)c1ccc(O)cc1 (stereo not given) | inactive | inactive | – | – |
| CCN(CC)CCOC(=O)C1(c2ccccc2)CCCC1 | inactive | inactive | – | – |
| CN(C)Cc1cc(C(C)(C)C)c(O)c(C(C)(C)C)c1 | inactive | inactive | – | – |
| C=CC(=O)OCCOc1ccccc1 | inactive | inactive | – | – |
| O=[N+]([O-])c1cc(N(CCO)CCO)ccc1NCCO | inactive | inactive | – | – |
| Cc1ccc2c(Br)cc(Br)c(O)c2n1 | inactive | inactive | – | – |
| O=C(O)c1ccccc1Nc1cccc(C(F)(F)F)c1 | inactive | inactive | – | – |

| SMILES | Potency [1] | Potency [2] | viability change, negative = cytotoxic [1] | activity change, negative = cytotoxicity [2] |
| --- | --- | --- | --- | --- |
| CO[C@@]1(NC(=O)CSCC#N)C(=O)N2C(C(=O)O)=C(CSc3nnnn3C)CS[C@@H]21 | inactive | inactive | – | – |
| ONc1ccccc1 | inactive | inactive | – | – |
| COC(=O)C1=C(C)NC(COC(N)=O)=C(C(=O)OC(C)C)C1c1cccc(Cl)c1Cl (stereo not given) | inactive | inactive | – | – |
| O=C(Oc1ccccc1)c1ccccc1 | inactive | inactive | – | – |
| O=C1NC(=O)c2cccc3cccc1c23 | inactive | inactive | – | – |
| Cc1cn([C@H]2C[C@H](N=[N+]=[N-])[C@@H](CO)O2)c(=O)[nH]c1=O | inactive | inactive | – | – |
| SCCCCCCCCS | inactive | inactive | – | – |
| CCCc1ccc(O)cc1 | inactive | inactive | – | – |
| COCCCOc1cc(C[C@@H](C[C@H](N)[C@@H](O)C[C@H](C(=O)NCC(C)(C)C(N)=O)C(C)C)C(C)C)ccc1OC | inactive | inactive | – | – |
| CC(C)(C)c1cc(CCC(=O)NCCCCCCNC(=O)CCc2cc(C(C)(C)C)c(O)c(C(C)(C)C)c2)cc(C(C)(C)C)c1O | inactive | inactive | – | – |
| C#Cc1ccc(-c2ccccc2F)cc1 | inactive | inactive | – | – |
| O=C(O)Cc1ccccc1Nc1c(Cl)cccc1Cl | inactive | inactive | – | – |
| Oc1cc(O)c2c(c1)O[C@H](c1ccc(O)c(O)c1)[C@H](O)C2 | inactive | inactive | – | – |
| Nc1ccn([C@@H]2O[C@H](CO)[C@@H](O)[C@@H]2O)c(=O)n1 | inactive | inactive | – | – |
| Nc1cc(S(=O)(=O)O)cc2cc(S(=O)(=O)O)cc(O)c12 | inactive | inactive | – | – |
| CCCCCCCCCC=O | inactive | inactive | – | – |
| CC(=O)N1CCN(c2ccc(O)cc2)CC1 | inactive | inactive | – | – |
| C=CC(C)C#N (stereo not given) | inactive | inactive | – | – |
| O=C(O)COC(=O)Cc1ccccc1Nc1c(Cl)cccc1Cl | inactive | inactive | – | – |
| O=[N+]([O-])c1cccc(I)c1 | inactive | inactive | – | – |
| CS(=O)(=O)c1ccc(-c2cn3ccccc3n2)cc1 | 26.6 µM (active) | inactive | – | – |
| CCCCCCCCCCCCCC | inactive | inactive | – | – |
| CCCCC1C(=O)N(c2ccccc2)N(c2ccccc2)C1=O | inactive | inactive | – | – |

| SMILES | Potency [1] | Potency [2] | viability change, negative = cytotoxic [1] | activity change, negative = cytotoxicity [2] |
| --- | --- | --- | --- | --- |
| Cc1ccc([N+](=O)[O-])c(C)c1 | inactive | inactive | – | – |
| O=S1(=O)CCCC1 | inactive | inactive | – | – |
| C#CCN(C)Cc1ccccc1 | inactive | inactive | – | – |
| CCCCCCOC(=O)C(C)CC (stereo not given) | inactive | inactive | – | – |
| Cc1ccc(-c2cc(C(F)(F)F)nn2-c2ccc(S(N)(=O)=O)cc2)cc1 | inactive | inactive | – | – |
| CCC(=O)OCc1ccc(OC)cc1 | inactive | inactive | – | – |
| C[N+](C)(C)CC[N+]1(C)Cc2c(Cl)c(Cl)c(Cl)c(Cl)c2C1 | inactive | inactive | – | – |
| CCC/C=C/CO | inactive | inactive | – | – |
| CCCCCc1ccco1 | inactive | inactive | – | – |
| COc1ccnc(CS(=O)c2nc3cc(OC(F)F)ccc3[nH]2)c1OC (stereo not given) | inactive | inactive | – | – |
| COc1ccc(/C(C)=C/C(=O)O)c(OC)c1 | inactive | inactive | – | – |
| CC(C)Cn1cnc2c(N)nc3ccccc3c21 | – | – | -1.2% [at 18.9 µM] | -0.0081% [at 18.9 µM] |
| N=C(N)c1ccc(OCCCOc2ccc(C(=N)N)cc2)cc1 | inactive | inactive | – | – |
| COC(=O)c1cc(Cl)c(NC(C)=O)cc1OC | inactive | inactive | – | – |
| COc1cc(C)ccc1O | inactive | inactive | – | – |
| CC(=O)Nc1ccc(S(=O)(=O)Nc2cc(C)on2)cc1 | inactive | inactive | – | – |
| CCCCCCc1ccc(O)cc1O | inactive | inactive | – | – |
| C=CCOc1c(Br)cc(Br)cc1Br | inactive | inactive | – | – |
| C=Cc1ccccc1C=C | inactive | inactive | – | – |
| O=C(Nc1cccc2c(=O)cc(-c3nn[nH]n3)oc12)c1ccc(OCCCCc2ccccc2)cc1 | inactive | inactive | – | – |
| O=C1c2ccccc2CCc2ccccc21 | inactive | inactive | – | – |
| Cc1cccc2c1cc1ccc3cccc4ccc2c1c34 | inactive | inactive | – | – |
| Nc1ccc(C(=O)NCC(=O)O)cc1 | inactive | inactive | – | – |

| SMILES | Potency [1] | Potency [2] | viability change, negative = cytotoxic [1] | activity change, negative = cytotoxicity [2] |
| --- | --- | --- | --- | --- |
| CC1=CC(=O)CC(C)(C)C1 | inactive | inactive | – | – |
| CCC(=O)O[C@@H]1C[C@H]2CC[C@]1(C)C2(C)C | inactive | inactive | – | – |
| CC/C=C\CCO | inactive | inactive | – | – |
| CC1=NN(c2cc(S(=O)(=O)O)ccc2Cl)C(=O)C1N=Nc1ccccc1 (stereo not given) | inactive | inactive | – | – |
| C=C[C@H]1CN2CC[C@H]1C[C@H]2[C@H](O)c1ccnc2ccc(OC)cc12 | inactive | inactive | – | – |
| CCOC(=S)SSC(=S)OCC | inactive | inactive | – | – |
| CN1CCC(=C2c3ccccc3CCc3cccnc32)CC1 | inactive | inactive | – | – |
| CCOC(=O)[C@H](C)O | inactive | inactive | – | – |
| CCOC(=O)CC(O)(CC(=O)OCC)C(=O)OCC | inactive | inactive | – | – |
| FC(F)(Cl)C(F)(Cl)Cl | inactive | inactive | – | – |
| CCCCCCCCCCCCCCN(C)C | – | – | 8.85% [at 18.9 µM] | -15% [at 18.9 µM] |
| C=CCCC=C | inactive | inactive | – | – |
| COc1nc(N)nc2c1ncn2[C@@H]1O[C@H](CO)[C@@H](O)[C@@H]1O | inactive | inactive | – | – |
| O=C(c1ccc2c(c1)C(=O)OC2=O)c1ccc2c(c1)C(=O)OC2=O | inactive | inactive | – | – |
| CCCCCCCCCCCCC1CO1 (stereo not given) | inactive | inactive | – | – |
| c1cc(C(c2ccc(OCC3CO3)cc2)C(c2ccc(OCC3CO3)cc2)c2ccc(OCC3CO3)cc2)ccc1OCC1CO1 (stereo not given) | inactive | inactive | – | – |
| CCCCCCCCCO | inactive | inactive | – | – |
| CCCCN(CCC(=O)OCC)C(C)=O | inactive | inactive | – | – |
| CCCOCCOCCO | inactive | inactive | – | – |
| C[C@@H](O)[C@H]1C(=O)N2C(C(=O)O)=C([C@H]3CCCO3)S[C@H]12 | inactive | inactive | – | – |
| CC(C)(C)c1cc(O)c(C(C)(C)C)cc1O | inactive | inactive | – | – |
| CCCC(C)CC (stereo not given) | inactive | inactive | – | – |
| O=C(O)Cc1cn(-c2ccccc2)nc1-c1ccc(Cl)cc1 | inactive | inactive | – | – |

| SMILES | Potency [1] | Potency [2] | viability change, negative = cytotoxic [1] | activity change, negative = cytotoxicity [2] |
| --- | --- | --- | --- | --- |
| C1CCCNCCC1 | inactive | inactive | – | – |
| CC(C)(C)NC[C@H](O)COc1nsnc1N1CCOCC1 | inactive | inactive | – | – |
| CCc1ccc(CCOc2ccc(CC3SC(=O)NC3=O)cc2)nc1 (stereo not given) | inactive | inactive | – | – |
| O=C1c2ccccc2C(=O)N1CCl | inactive | inactive | – | – |
| O=C(OC1C[C@H]2CC[C@@H](C1)[N+]21CCCC1)C(O)(c1ccccc1)c1ccccc1 (stereo not given in full) | inactive | inactive | – | – |
| CC(C)(C)c1cc(C(C)(C)C)c(O)c(C(C)(C)C)c1 | inactive | inactive | – | – |
| O=C(/C=C/C=C/c1ccc2c(c1)OCO2)N1CCCCC1 | inactive | inactive | – | – |
| CCOC(=O)[C@H](CCc1ccccc1)N[C@H]1CS[C@H](c2cccs2)CN(CC(=O)O)C1=O | inactive | inactive | – | – |
| CN(CCOc1ccc(NS(C)(=O)=O)cc1)CCc1ccc(NS(C)(=O)=O)cc1 | inactive | inactive | – | – |
| COc1cc(Cc2cnc(N)nc2N)cc(OC)c1OC | inactive | inactive | – | – |
| COc1ccc2c(c1OC)C(=O)O[C@@H]2[C@H]1c2c(cc3c(c2OC)OCO3)CCN1C | inactive | inactive | – | – |
| CO[Si](CCCCl)(OC)OC | inactive | inactive | – | – |
| Cc1cn([C@H]2C[C@H](F)[C@@H](CO)O2)c(=O)[nH]c1=O | inactive | inactive | – | – |
| O=S(=O)(O)c1ccccc1/C=C/c1ccc(-c2ccc(/C=C/c3ccccc3S(=O)(=O)O)cc2)cc1 | inactive | inactive | – | – |
| CC[N+](CC)(CCNC(=O)C(=O)NCC[N+](CC)(CC)Cc1ccccc1Cl)Cc1ccccc1Cl | inactive | inactive | – | – |
| C#C[C@]1(O)CC[C@H]2[C@@H]3[C@H](C)CC4=C(CCC(=O)C4)[C@H]3CC[C@@]21C | inactive | inactive | – | – |
| NS(=O)(=O)c1cc2c(cc1C(F)(F)F)NCNS2(=O)=O | inactive | inactive | – | – |
| CC(=O)c1cnccn1 | inactive | inactive | – | – |
| Nc1nc(-c2ccccc2)cs1 | inactive | inactive | – | – |
| CC(=O)OCCc1ccccc1 | inactive | inactive | – | – |
| CC(C)=CCCC(C)CCOC(=O)C(C)C (stereo not given) | inactive | inactive | – | – |
| CC(=O)OCCCc1ccccc1 | inactive | inactive | – | – |
| CC(C)(C)NCC(O)c1cc(O)cc(O)c1 (stereo not given) | inactive | inactive | – | – |
